Reference: PubChem BioAssay (NCI)
The panel holds about 79,000 compounds, 15% with a hit somewhere; the sample as a whole holds those more often. Calls of active or inactive are those of the source. No stated cut-off is given here; in the data, active means growth inhibition above about 70%; inactive means the rest.

Assays:
[1] = NCI Yeast Anticancer Drug Screen. Data for the rad50 strain (AID 155);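 further: 0% = growth of vehicle-only cultures of the same strain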; conditions: S. cerevisiae rad50 strain growth inhibition; at 50.0 µM; stronger effect = higher value
Procedure, shortened: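 Relative growth inhibition (compound vs vehicle) was measured in yeast with a defined repair-gene alteration.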

[2] = NCI Yeast Anticancer Drug Screen. Data for the mec2-1 strain (AID 157); conditions: S. cerevisiae mec2-1 strain, at 50.0 µM, stronger effect = higher value
Procedure, shortened: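 Mutant yeast (mec2-1) grown with compound; growth inhibition relative to vehicle control reported.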

[3] = NCI Yeast Anticancer Drug Screen. Data for the sgs1 mgt1 strain (AID 161);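 further: 0% = growth of cultures given vehicle only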; conditions: S. cerevisiae sgs1 mgt1 strain, at 50.0 µM, stronger effect = higher value
Procedure, shortened: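 Growth of a repair-deficient yeast mutant was monitored after compound treatment and expressed as inhibition relative to vehicle-treated cultures.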

[4] = NCI Yeast Anticancer Drug Screen. Data for the cln2 rad14 strain (AID 165);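 further: 0% = growth equal to vehicle treated cultures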; conditions: S. cerevisiae cln2 rad14 strain, at 50.0 µM, stronger effect = higher value
Procedure, shortened: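 Readout is yeast growth inhibition versus vehicle-treated controls, using a strain with cln2 and rad14 alterations exposed to compound.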

[5] = NCI Yeast Anticancer Drug Screen. Data for the bub3 strain (AID 167); conditions: S. cerevisiae bub3 mutant strain, at 50.0 µM, stronger effect = higher value
Procedure, shortened: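 Screening used yeast with an engineered genetic alteration affecting cell cycle control. Compound-exposed cultures were compared with vehicle cultures, and reduced growth was taken as inhibition.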

[6] = NCI Yeast Anticancer Drug Screen. Data for the mlh1 rad18 strain (AID 175); conditions: S. cerevisiae mlh1 rad18 strain growth inhibition; at 50.0 µM; stronger effect = higher value
Procedure, shortened: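 Genetically defined yeast (DNA repair-deficient) exposed to compounds; growth inhibition determined relative to vehicle.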

Compound	growth inhibition [1]	growth inhibition [2]	growth inhibition [3]	growth inhibition [4]	growth inhibition [5]	growth inhibition [6]
CCOC(=O)c1ccccc1OCc1ccccc1	13.3% (inactive)	15.2% (inactive)	5.75% (inactive)	-5.9% (inactive)	51.8% (inactive)	14.9% (inactive)
Brc1ccc(-c2ccc(Br)cc2)cc1	-4.45% (inactive)	-4.35% (inactive)	6.25% (inactive)	-44% (inactive)	-19.1% (inactive)	-5.25% (inactive)
CNc1ccc(Oc2ccccc2)cc1[N+](=O)[O-]	-2.2% (inactive)	6.4% (inactive)	-11.3% (inactive)	-34.6% (inactive)	-9.9% (inactive)	-11% (inactive)
COC1=CC(=O)OC(c2ccccc2)(c2ccccc2)C1	-3.6% (inactive)	-15.1% (inactive)	8.8% (inactive)	13% (inactive)	13.6% (inactive)	-3.65% (inactive)
Cc1cc(=O)[nH]c(Nc2nc3cc(C)c(C)cc3[nH]2)n1	9.6% (inactive)	-4.9% (inactive)	2.05% (inactive)	9.2% (inactive)	-8.2% (inactive)	-8.4% (inactive)
O=C1C(=Cc2ccc([N+](=O)[O-])o2)C(=O)N(CCc2ccccc2)S(=O)(=O)N1CCc1ccccc1	38.9% (inactive)	-3.65% (inactive)	10.8% (inactive)	-22.5% (inactive)	-6.6% (inactive)	2.4% (inactive)
C[C@@]12CCC(=O)c3coc(c31)C(=O)c1cc3c(cc12)C(=O)C=CC3=O	92% (active)	93.2% (active)	93.2% (active)	91.4% (active)	92.2% (active)	91.9% (active)
CCOC(=O)C(C#N)(Cc1c(-c2ccccc2)[nH]c2ccccc12)NC(C)=O (stereo not drawn)	-4.25% (inactive)	0.75% (inactive)	4.85% (inactive)	-14.6% (inactive)	7.9% (inactive)	6.15% (inactive)
CC(=O)Nc1ccc(O)c(C(=O)O)c1	-8.6% (inactive)	7.3% (inactive)	-8.55% (inactive)	-6% (inactive)	24.1% (inactive)	-24.4% (inactive)
CC(C)(O)c1c(F)c(F)c(F)c(F)c1F	17.2% (inactive)	-13.7% (inactive)	5.1% (inactive)	17.6% (inactive)	27.8% (inactive)	7.15% (inactive)
O=C(O)CC1OCC=C2C[N+]3([O-])CCC45c6ccccc6NC4C1C2CC53 (stereo not drawn)	-1.5% (inactive)	19.7% (inactive)	-16.1% (inactive)	-31.9% (inactive)	-35.4% (inactive)	10.6% (inactive)
COC(=O)c1ccccc1S(=O)(=O)NC(C)C	10.8% (inactive)	-1.15% (inactive)	16.9% (inactive)	11.8% (inactive)	-4.7% (inactive)	25.8% (inactive)
CCn1cnc2c(=O)n(C)c(=O)n(C)c21	-31.8% (inactive)	-17.9% (inactive)	4% (inactive)	-36% (inactive)	-0.55% (inactive)	-0.95% (inactive)
NNC(=O)c1ccco1	27.2% (inactive)	-3.85% (inactive)	-14.3% (inactive)	20.8% (inactive)	-2.1% (inactive)	15.8% (inactive)
COCC(C)OC(=O)c1ccccc1Cl (stereo not drawn)	7.65% (inactive)	10.3% (inactive)	5.95% (inactive)	2.65% (inactive)	21.1% (inactive)	24.3% (inactive)
OCCOc1ccc(Cl)cc1Cl	-6% (inactive)	-32% (inactive)	-18.2% (inactive)	-2.85% (inactive)	-0.8% (inactive)	9.05% (inactive)
c1ccc(-c2cnc(C3CCCCC3)o2)cc1	28% (inactive)	-14.1% (inactive)	14.8% (inactive)	10.2% (inactive)	17.1% (inactive)	5.55% (inactive)
CC(C)=Nn1cnc2nccnc2c1=O	2.55% (inactive)	-6.05% (inactive)	-14.2% (inactive)	-40% (inactive)	-13.3% (inactive)	-1.6% (inactive)
Cc1ccccc1-c1c(N)nc(N)nc1C(=O)Nc1nccs1	-26.6% (inactive)	-36.2% (inactive)	-39.6% (inactive)	-3.85% (inactive)	-28.1% (inactive)	-7.9% (inactive)

Compound	growth inhibition [1]	growth inhibition [2]	growth inhibition [3]	growth inhibition [4]	growth inhibition [5]	growth inhibition [6]
O=C(O)/C=C/C(=O)Nc1cc(Cl)cc2c1-c1c(Cl)cc(Cl)cc1C2O (stereo not drawn)	83.7% (active)	54% (inactive)	84% (active)	-5.45% (inactive)	11.3% (inactive)	51.9% (inactive)
CC(C)c1cc(C(F)(F)F)nc(NNc2nc(C(C)C)cc(C(F)(F)F)n2)n1	-19.6% (inactive)	-25.1% (inactive)	-16.5% (inactive)	-13.2% (inactive)	-15.4% (inactive)	-34.1% (inactive)
COc1cc(C=O)c([N+](=O)[O-])cc1OC	14.2% (inactive)	-20.7% (inactive)	18.2% (inactive)	20.9% (inactive)	-8.5% (inactive)	-8.85% (inactive)
O=C(Nc1nc(C23CC4CC(CC(C4)C2)C3)cs1)c1cc2cc(Br)cc(Br)c2oc1=O	-8.75% (inactive)	-13.8% (inactive)	23.3% (inactive)	19.9% (inactive)	-12.8% (inactive)	-8.4% (inactive)
CCN(CC)CCCC(C)Nc1ccnc2c(Cl)cccc12 (stereo not drawn)	15.7% (inactive)	14.3% (inactive)	22.4% (inactive)	22.6% (inactive)	5.2% (inactive)	2.4% (inactive)
O=C(O)C(Cc1ccccc1)C(=O)O.[NH2-].[NH2-].[Pt+2]	-11.7% (inactive)	-0.95% (inactive)	10.9% (inactive)	13.1% (inactive)	1.25% (inactive)	24.2% (inactive)
Cc1cc(Cl)ccc1C(=O)O	-0.9% (inactive)	9.7% (inactive)	13.3% (inactive)	1.35% (inactive)	-12.8% (inactive)	20.2% (inactive)
C=C(C)C(=O)OC1C/C(CO)=C\C(O)C/C(C)=C/C2OC(=O)C(=C)C21 (stereo not drawn)	55% (inactive)	31.1% (inactive)	33.7% (inactive)	48% (inactive)	41.5% (inactive)	-46.7% (inactive)
CCCNc1nnnn1CCC	3.15% (inactive)	5.05% (inactive)	-0.4% (inactive)	4.25% (inactive)	10.9% (inactive)	-0.05% (inactive)
CC(=O)NC(Cc1ccccc1)C(=O)Nc1ccccc1C (stereo not drawn)	9.1% (inactive)	-18.3% (inactive)	14.8% (inactive)	10.6% (inactive)	7.75% (inactive)	7.35% (inactive)
CCS(=O)CCCN1CCc2ccccc2C1 (stereo not drawn)	25.5% (inactive)	-0.95% (inactive)	13.9% (inactive)	-33% (inactive)	-3% (inactive)	-5.95% (inactive)
c1ccc2sc(SCSc3nc4ccccc4s3)nc2c1	2.65% (inactive)	-31.9% (inactive)	-18.1% (inactive)	-13.7% (inactive)	-1.05% (inactive)	-30.9% (inactive)
Cc1cc(=O)[nH]c(N/N=C/c2ccc(O)cc2)n1	-28.9% (inactive)	-44.5% (inactive)	-14.7% (inactive)	2.65% (inactive)	-30.4% (inactive)	-26.8% (inactive)
COC(=O)C1=CON2C3CC4CC(C3)CC(C4)C12C (stereo not drawn)	-2% (inactive)	-30.6% (inactive)	-8.95% (inactive)	-14.2% (inactive)	-18.4% (inactive)	-5.9% (inactive)
CC(O)(c1ccc(OCCC[N+](C)(C)C)cc1)C(C)(O)c1ccc(OCCC[N+](C)(C)C)cc1 (stereo not drawn)	-25.5% (inactive)	-17.1% (inactive)	-39% (inactive)	12.9% (inactive)	-16.9% (inactive)	-27.6% (inactive)
O=C1CSC(c2ccc(Cl)cc2)N1c1ccc(-n2c(-c3ccccc3)nc3ccccc3c2=O)cc1 (stereo not drawn)	-3.65% (inactive)	-12.2% (inactive)	5.35% (inactive)	-43.4% (inactive)	-0.7% (inactive)	14.8% (inactive)
Cc1nc(C)c(Cc2ccccc2)o1	1.05% (inactive)	20.9% (inactive)	18.1% (inactive)	27.6% (inactive)	5.3% (inactive)	30.7% (inactive)
CCOC(=O)C(=[N+]=[N-])C(=O)c1cc2ccccc2oc1=O	-19.2% (inactive)	6.85% (inactive)	13.6% (inactive)	-0.55% (inactive)	-13.7% (inactive)	22.2% (inactive)
Cc1ccccc1/C=C/C(=O)O	-0.4% (inactive)	-9.95% (inactive)	-0.45% (inactive)	-13.6% (inactive)	-24.4% (inactive)	-12.7% (inactive)
